# Source: publication PMC4336329 (PLoS ONE, 2015)
# The campaign covered roughly 310,000 compounds. About 14,000 (4.5%) showed an effect of 50% or more. The effect is printed as a negative number. The full list was thinned out, with strong results kept by preference.
# Target: human ether-à-go-go-related gene (hERG) potassium channel (human, UniProt Q12809)
# Test: primary screen, population patch clamp on CHO cells stably expressing hERG; higher = less effect of the substance
# 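Note: peak tail current of the secondary pulse compared with the same well before compound.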
# Sequence of human ether-à-go-go-related gene (hERG) potassium channel (Q12809 whole entry, looked up): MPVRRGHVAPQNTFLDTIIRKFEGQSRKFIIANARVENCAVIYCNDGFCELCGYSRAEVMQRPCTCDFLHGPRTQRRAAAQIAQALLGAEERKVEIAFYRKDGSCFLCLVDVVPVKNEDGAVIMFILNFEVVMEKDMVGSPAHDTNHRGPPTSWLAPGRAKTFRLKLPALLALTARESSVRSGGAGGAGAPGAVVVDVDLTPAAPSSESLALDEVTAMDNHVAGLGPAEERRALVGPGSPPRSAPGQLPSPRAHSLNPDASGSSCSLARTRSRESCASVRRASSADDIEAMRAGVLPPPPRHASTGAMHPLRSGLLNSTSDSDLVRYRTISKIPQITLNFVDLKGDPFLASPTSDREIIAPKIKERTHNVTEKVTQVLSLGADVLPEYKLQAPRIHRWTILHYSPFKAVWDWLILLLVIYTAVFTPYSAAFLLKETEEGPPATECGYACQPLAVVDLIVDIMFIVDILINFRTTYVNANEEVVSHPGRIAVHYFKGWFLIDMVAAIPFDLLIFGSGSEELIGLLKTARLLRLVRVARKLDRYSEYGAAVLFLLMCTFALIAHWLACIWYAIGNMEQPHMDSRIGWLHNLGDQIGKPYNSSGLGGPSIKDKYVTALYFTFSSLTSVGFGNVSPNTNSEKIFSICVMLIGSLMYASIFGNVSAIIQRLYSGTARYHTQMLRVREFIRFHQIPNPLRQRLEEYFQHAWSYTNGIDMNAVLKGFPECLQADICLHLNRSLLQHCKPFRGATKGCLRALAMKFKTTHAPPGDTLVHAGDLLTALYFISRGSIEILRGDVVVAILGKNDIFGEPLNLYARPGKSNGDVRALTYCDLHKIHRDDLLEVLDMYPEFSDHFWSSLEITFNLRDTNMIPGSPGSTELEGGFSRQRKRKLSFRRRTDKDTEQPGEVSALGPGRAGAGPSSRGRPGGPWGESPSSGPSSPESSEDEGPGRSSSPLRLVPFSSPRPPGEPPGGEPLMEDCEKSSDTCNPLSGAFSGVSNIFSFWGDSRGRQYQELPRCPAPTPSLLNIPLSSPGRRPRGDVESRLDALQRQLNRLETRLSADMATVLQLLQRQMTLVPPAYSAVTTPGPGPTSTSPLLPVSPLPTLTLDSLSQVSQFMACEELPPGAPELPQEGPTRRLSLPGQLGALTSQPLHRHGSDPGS
row,SMILES,"hERG current change (%, negative = inhibition) at 10uM"
1,Cc1ccc2c(c1)NC(=O)C(CC(=O)NCCCN1CCCC1=O)O2 (stereo not shown),16.5%
2,COCC(=O)N(CCc1ccc(OC)cc1)Cc1nc2ccccc2c(=O)[nH]1,-2.83%
3,CN1CCCN(C(=O)COc2ccc(F)cc2F)CC1,-3.55%
4,CC(C)(C)OC(=O)NCCCCCNC(=O)c1[nH]cnc1C(=O)Nc1ccccc1,-53.2%
5,COC(=O)c1cccc(-n2nnnc2SCC(=O)Nc2nc3c(s2)CCCC3)c1,-0.926%
6,CC1(C)Cc2c(cnn2-c2ccc(F)cc2)C(NC(=O)CCN2CCCC2=O)C1 (stereo not shown),5.01%
7,COc1ccccc1NC(=O)N1CCN(c2cccc(C(F)(F)F)c2)CC1,-76.6%
8,Oc1ccccc1-c1nc(NC2CCCC2)c2ccccc2n1,17.8%
9,C/C=C(\C)CN1CCC(n2nccc2NC(=O)CCCc2ccccc2)CC1,-62.9%
10,O=C(COC(=O)c1ccc(Sc2ccccc2)c([N+](=O)[O-])c1)NC1CCS(=O)(=O)C1 (stereo not shown),-83.3%
11,Cl.N=c1sccn1CC(=O)Nc1cc(Cl)ccc1Oc1ccccc1,-75.2%
12,Cc1c(N2C(=O)CS/C2=N\N=C\c2ccc(Cl)cc2)c(=O)n(-c2ccccc2)n1C,-32.2%
13,CN(CCCC(=O)NCc1ccccc1)S(=O)(=O)c1ccc([N+](=O)[O-])cc1,-65.6%
14,Cc1nc2nc(C)c(CCC(=O)NCCC3=CCCCC3)c(C)n2n1,4.49%
15,CC12CCC(=O)N1C(C(=O)Nc1ccc(F)cc1)CS2 (stereo not shown),12.4%
16,COc1ccc(C(=O)Nc2nc3ccccc3[nH]2)cc1S(=O)(=O)N1CCOCC1,-70.1%
17,O=C1c2ccc3c4c(ccc(c24)C(=O)N1c1ccc(O)cc1)C(=O)N(c1ccc(O)cc1)C3=O,23.3%
18,COc1ccc(CN(C)CCc2ccccn2)cc1OC.O=C(O)C(=O)O,-5.06%
19,O=C(NC(=S)NCc1cccnc1)c1cc2ccccc2o1,8.71%
20,O=C(CSc1nc2ccccc2c(=O)n1Cc1ccc(C(=O)NC2CC2)cc1)NCc1ccco1,-51.5%
21,Cc1cc(CNC(=O)c2cccc([N+](=O)[O-])c2C)c2ccccc2n1,-53%
22,COc1ccc(Cl)cc1NC(=O)CN1CCCC1.Cl,5.1%
23,O=C(c1ncn(Cc2ccccc2)c1C(=O)N1CCc2ccccc2C1)N1CCc2ccccc2C1,-30.4%

row,SMILES,"hERG current change (%, negative = inhibition) at 10uM"
1,CCC(=O)N1CCN(C(=O)c2ccccc2)CC1,1.82%
2,Cc1ccc(S(=O)(=O)N2CCC(Oc3ccc(-n4cnnn4)cc3)CC2)cc1,0.934%
3,O=C(Cc1ccccc1)N/N=C/c1cc2c(cc1Cl)OCO2,1.85%
4,O=C(Cc1coc2cc3c(cc12)CCC3)NC1CCCCCCC1,0.532%
5,COC(=O)C1=C(c2ccc(F)cc2OCc2ccccc2)C[C@@H]2CC[C@H]1N2C(=O)N1CCCCC1,-9.9%
6,CCOC(=O)c1cnc2c(CC)cccc2c1NCCCN1CCOCC1,-35.6%
7,O=C(c1ccc([N+](=O)[O-])cc1)N1CCN(C(=O)c2cccs2)CC1,-70.3%
8,Cc1ccc2c(CC(=O)NCC3(N4CCOCC4)CCCCC3)coc2c1C,-25.5%
9,Cc1ccc2nc(SCC(=O)NCc3ccco3)nc(=O)n2c1,8.08%
10,COC(=O)c1[nH]c2ccc(Cl)cc2c1NC(=O)C1CC1,17.1%
11,CCN(CC)CCCn1c(=S)[nH]c2ncccc2c1=O,-15.9%
12,COc1ccc(C2(c3ccc(OC(C)=O)cc3OC(C)=O)CC(c3ccccc3)NC(=S)N2)cc1 (stereo not shown),-50.2%
13,CCOC(=O)c1cn2nc(Oc3ccccc3)ccc2n1,-12.8%
14,CCOC(=O)c1[nH]cnc1C(=O)Nc1ccccc1OC,-2.79%
15,Cn1c(=O)cc(OCCCC(=O)N2CCN(c3ccccc3)CC2)c2ccccc21,-47.3%
16,Cc1csc(SC(C)c2nc3scc(-c4ccccc4)c3c(=O)[nH]2)n1 (stereo not shown),6.61%
17,O=[N+]([O-])c1ccc(N(CC(O)CN2CCCCC2)S(=O)(=O)c2ccccc2)cc1 (stereo not shown),-74%
18,COc1cnc(-c2ccccc2)nc1Oc1ccccc1C,-4.2%
19,CC(C)CCC(CCNCc1ccccn1)c1ccc(Cl)cc1 (stereo not shown),-80.4%
20,O=[N+]([O-])c1ccc(N=Nc2c(Cl)cc(O)cc2Cl)cc1,18.2%
21,CCN(CC)S(=O)(=O)c1cc(C(=O)Nc2cccnc2Cl)ccc1Cl,8.87%
22,O=S1(=O)CCS(=O)(=O)C1c1ccccc1,-1.95%
23,O=C(NCc1cccnc1)c1cn(-c2ccccc2)nc1-c1cccs1,-32%

row,SMILES,"hERG current change (%, negative = inhibition) at 10uM"
1,O=C(CCN1C(=O)[C@@H]2Cc3ccccc3CN2C1=O)Nc1cccc(F)c1,-13.8%
2,COc1ccc(CNC(=O)c2n[nH]c3ccccc23)cc1OC,11.6%
3,Cc1cccc(C)c1-n1c(SCC(=O)N2CC(=O)Nc3ccccc32)nc2ccccc2c1=O,-0.373%
4,O=C(/C=C/c1ccccc1[N+](=O)[O-])N1CCN(C(=O)c2ccco2)CC1,-45.6%
5,CCc1nnc(NC(=O)CSC(=S)N2CCOCC2)s1,14.6%
6,COc1ccc(-c2noc(-c3ccccc3C(=O)NCc3ccco3)n2)cc1,3.2%
7,Cc1cc(C(=O)Nc2c(F)cc(F)cc2Br)n(-c2ccccc2)n1,16%
8,O=C(C[N+]1(CC#Cc2ccccc2)CCOCC1)c1ccccc1.[Br-],35.8%
9,O=C(Nc1c(C(=O)N2CCOCC2)cnn1-c1ccccc1)c1ccc([N+](=O)[O-])cc1,-16%
10,O=[N+]([O-])c1ccc(N2CCN(c3ccc(F)cc3)CC2)cc1,-17.9%
11,CC(C)(O)C#Cc1ccc(CN2CCN(CCc3ccccc3)C(CCO)C2)s1 (stereo not shown),-30.7%
12,CCOc1ccc(C(=O)Nc2ccc(N3CCN(C)CC3)cc2)cc1,-50.2%
13,O=[N+]([O-])c1cccc(-c2ccc(C(=S)N3CCN(c4ccccc4)CC3)o2)c1,27.7%
14,CC1=NN(C(=O)c2nn(C)cc2Br)C(O)(C(F)(F)F)C1 (stereo not shown),10.3%
15,COc1ccc(C(=O)N2CCC(C(=O)N3CCN(c4ccc(OC)cc4)CC3)CC2)cc1,-43.5%
16,Cc1ccc(Cn2cccc(NC(=O)NCc3ccccc3)c2=O)cc1,-6.27%
17,O=[N+]([O-])c1ccccc1NC1CCN(Cc2ccccc2)CC1,-64.4%
18,O=C(Nc1nccs1)C12CC3CC(C1)CC(C(=O)Nc1nccs1)(C3)C2,-11.1%
19,O=c1c2ccccc2[nH]c(=S)n1CCCN1CCOCC1,8.73%
20,Cc1ccc(N2CC(NS(=O)(=O)c3cc(F)ccc3F)CC2=O)cc1C (stereo not shown),-6.74%
21,CCOC(=O)Cc1nnc(NC(=O)COc2ccc(C)cc2)s1,5.07%
22,CC(=O)NNc1nc(-c2ccccc2)c2cc(Br)ccc2n1,5.01%
23,Cc1cc(Nc2ccccc2)nc2cc(O)ccc12,-11.5%

row,SMILES,"hERG current change (%, negative = inhibition) at 10uM"
1,COc1cc(OC)cc(C(=O)NNC(=O)c2ccc(-n3cncn3)c([N+](=O)[O-])c2)c1,5.46%
2,Cc1ccc(C)c(Nc2cc(C)nc(-c3ccccc3O)n2)c1,15%
3,CCNc1nc(C(=O)O)nc(N2CCOCC2)n1,10.7%
4,Cl.Nc1ccc2c(c1)OCCOCCOCCOCCOCCO2,-33.5%
5,Cc1ccc2nc3c(cc(C(=O)NCCc4ccccc4)c(=N)n3CCCN3CCOCC3)c(=O)n2c1,-80.6%
6,COc1cc(-c2nnc(SCC3(c4ccc(Br)cc4)OCCO3)o2)cc(OC)c1OC,-9.92%
7,Cn1c(=O)n(C)c2cc([N+](=O)[O-])c(N3CCN(S(=O)(=O)c4ccccc4)CC3)cc21,-8.67%
8,O=C1CN(C(=O)COC(=O)C2CC(=O)N(Cc3ccco3)C2)c2ccccc2N1 (stereo not shown),-7.99%
9,O=C1CC2(CCCCCC2)Oc2ccc(Cl)cc21,9.01%
10,CC1(C)CC(NCCC(c2ccccc2)c2ccco2)CCO1 (stereo not shown),-52.5%
11,COc1cccc(NC(=O)CN(C)C(=O)CC(NC(=O)c2ccccc2Cl)c2ccccc2)c1 (stereo not shown),-49.7%
12,O=C(Nc1ccnn1C1CCN(Cc2cc(Cl)ccc2O)CC1)C1CC1,-55%
13,CCN1CCN(c2ccc(S(=O)(=O)N3CCCCC3)cc2NC(=O)c2ccc(F)cc2)CC1,-56.5%
14,CN(C1=NS(=O)(=O)c2ccccc21)c1ccc(OC(=O)c2ccncc2)cc1,-9.07%
15,O=C(NCCN1CCOCC1)c1cc(-c2cccs2)nc2ccccc12,-13.1%
16,COc1ccc(C2NC(=O)C(C#N)=C(S)N2c2ccc(C)cc2)cc1OC (stereo not shown),18.2%
17,CCOC(=O)N1CCC(NC(=O)Cc2ccccc2)CC1,15.6%
18,CCCCC(C(=O)O)C(C)CC(=O)NNC(=O)c1ccco1 (stereo not shown),13.2%
19,Cc1cc(N/N=C/c2ccccc2)nc(N)n1,-14.5%
20,Cc1ccc(Cn2c(SCC(C)C)nc3c2c(=O)[nH]c(=O)n3C)cc1,4.21%
21,CCC(=O)c1ccc(OCC(=O)N2CCN(C(=O)c3ccccc3)CC2)cc1,-37.8%
22,Cc1cccc(NC(=O)CN2CCN(C(=O)C3CCC3)CC2)c1C,-31.4%
